In PubChem BioAssay (Tox21):
Where “and” joins values, the source holds several entries; their conditions need not be identical. Equal entries are not always repeated. Records with an inconclusive call do not appear. The source holds several records for some structures; these can differ, active in one and inactive in another. Calls of active or inactive are those of the source. Unless noted, calls come from the whole dose curve; as a rule, active = well fitted curve in the direction sought with a large enough effect in the repeat runs; inconclusive = weak or mixed curves; inactive = no such curve, though single readings can be large; an effect the other way counts as inactive or inconclusive.

What was measured:
[1] = qHTS assay to identify small molecule agonists of H2AX (AID 1224845; active = well fitted activation curve with a large enough effect in the signal ratio in the repeat runs, not every such curve was filed as active; the % refers to the signal ratio; note: potency is the fitted concentration of half-maximal effect)
Procedure, shortened: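 Wild-type CHO-K1 cells, plated overnight, exposed 3hr at 37C to 15 concentrations (0.76% DMSO final). Lysed, then HTRF anti-pH2AX (S139) cryptate and anti-H2AX-d2 antibodies, 24 hr room temperature; 665/620 nm emission read.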

[2] = qHTS RealTime-Glo MT Cell Viability Assay in HepG2 cells - 24 hour (AID 1224867); note: nearly all actives have a fitted effect of over 50% in size; note: potency is the fitted concentration of half-maximal effect
Procedure, shortened: (§1)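 Tox21 10K library screened in qHTS format on HepG2 cells carrying RealTime-Glo reagents. Compounds were added after a 5 h preincubation, and the luminescent signal from continuous culture was measured repeatedly during 40 h treatment.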

[3] = qHTS RealTime-Glo MT Cell Viability Assay in HEK293 cells - 32 hour (AID 1224868); note: nearly all actives have a fitted effect of over 50% in size; note: potency is the fitted concentration of half-maximal effect
Procedure, shortened: (§2)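 Luminescence generated by NanoLuc from substrate produced by living HEK293 cells served as the viability signal. Each value reflects the reading at its stated time point during continuous 40 h compound exposure at 37 C.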

[4] = qHTS RealTime-Glo MT Cell Viability Assay in HepG2 cells - 40 hour (AID 1224870); note: nearly all actives have a fitted effect of over 50% in size; note: potency is the fitted concentration of half-maximal effect
Procedure, shortened: (§3)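 HepG2 cells (600/well) mixed with RealTime-Glo MT reagent, settled 5 h at 37 C/5% CO2 before compound addition. Nonlytic NanoLuc luminescence from viable-cell prosubstrate reduction read repeatedly during 40 h treatment at 37 C.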

[5] = A CellTox Green Cytotoxicity Assay to monitor cytotoxicity in HEK293 cells - 40 hour (AID 1224871); note: nearly all actives have a fitted effect of over 45% in size; note: potency is the fitted concentration of half-maximal effect
Procedure, shortened: (§4)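 HEK293 cells, 600/well, were preincubated 5 hours and then exposed to compounds at 37 C for up to 40 hours. A cell-impermeant cyanine dye staining dead-cell DNA was read by fluorescence at 0, 8, 16, 24, 32 and 40 h time points.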

[6] = qHTS RealTime-Glo MT Cell Viability Assay in HEK293 cells - 16 hour (AID 1224872); note: nearly all actives have a fitted effect of over 50% in size; note: potency is the fitted concentration of half-maximal effect
Procedure, shortened: as §2

[7] = qHTS RealTime-Glo MT Cell Viability Assay in HepG2 cells - 8 hour (AID 1224873); note: nearly all actives have a fitted effect of over 55% in size; note: potency is the fitted concentration of half-maximal effect
Procedure, shortened: as §3

[8] = A CellTox Green Cytotoxicity Assay to monitor cytotoxicity in HEK293 cells - 24 hour (AID 1224875); note: nearly all actives have a fitted effect of over 45% in size; note: potency is the fitted concentration of half-maximal effect
Procedure, shortened: as §4

[9] = A CellTox Green Cytotoxicity Assay to monitor cytotoxicity in HepG2 cells - 16 hour (AID 1224876); note: nearly all actives have a fitted effect of over 45% in size; note: potency is the fitted concentration of half-maximal effect
Procedure, shortened: (§5)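 HepG2 cells, 600/well, preincubated 5 h with CellTox Green dye, then exposed to Tox21 compounds in DMSO at 37 C for up to 40 h. Dead-cell DNA fluorescence read at the indicated time point.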

[10] = qHTS RealTime-Glo MT Cell Viability Assay in HepG2 cells - 32 hour (AID 1224877); note: nearly all actives have a fitted effect of over 55% in size; note: potency is the fitted concentration of half-maximal effect
Procedure, shortened: as §1

[11] = A CellTox Green Cytotoxicity Assay to monitor cytotoxicity in HepG2 cells - 24 hour (AID 1224878); note: nearly all actives have a fitted effect of over 45% in size; note: potency is the fitted concentration of half-maximal effect
Procedure, shortened: as §5

[12] = A CellTox Green Cytotoxicity Assay to monitor cytotoxicity in HepG2 cells - 40 hour (AID 1224879); note: nearly all actives have a fitted effect of over 40% in size; note: potency is the fitted concentration of half-maximal effect
Procedure, shortened: as §5

[13] = qHTS RealTime-Glo MT Cell Viability Assay in HEK293 cells - 0 hour (AID 1224880)
Procedure, shortened: (§6)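 600 cells/well were plated with the nonlytic NanoLuc/prosubstrate reagent, pre-incubated 5 h, then given 23 nL of compound in DMSO. Incubation at 37 C for 40 h, with luminescence from viable-cell-reduced substrate read repeatedly from 0 h.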

[14] = A CellTox Green Cytotoxicity Assay to monitor cytotoxicity in HEK293 cells - 32 hour (AID 1224881); note: nearly all actives have a fitted effect of over 40% in size; note: potency is the fitted concentration of half-maximal effect
Procedure, shortened: as §4

[15] = qHTS assay to identify small molecule agonists of the hypoxia (HIF-1) signaling pathway (AID 1224846; active = well fitted activation curve with a large enough effect in the signal ratio in the repeat runs, not every such curve was filed as active; the % refers to the signal ratio)
Procedure, shortened: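 HRE-bla ME-180 beta-lactamase reporter cells in medium with 0.5% dialyzed FBS, pre-incubated 5 h then exposed to compounds 17 h at 37C, 5% CO2; reporter induction read with CCF4-AM FRET substrate.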

[16] = qHTS assay to identify small molecule agonists of H2AX - cell viability counter screen (AID 1224847; calls by dose curve; note: nearly all actives have a fitted effect of over 30% in size; note: potency is the fitted concentration of half-maximal effect)
Procedure, shortened: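 Cells plated first: CHO-K1, 1000 per well in 10% FBS medium, incubated overnight at 37C. Then 15-point compound titration added (final DMSO 0.76%) for 3 hr. Finally CellTiter-Glo added and luminescence read.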

[17] = qHTS assay to identify small molecule antagonists of the estrogen related receptor (ERR) signaling pathway from Tox21 library (AID 1224848); note: nearly all actives have a fitted effect of over 50% in size; note: potency is the fitted concentration of half-maximal effect
Procedure, shortened: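 ERR reporter cell line (from NTP) seeded 2,000 cells/well, rested 6 h at 37 C/5% CO2, then pin-dosed with compounds in DMSO. After 18 h at 37 C, ONE-Glo added; luminescence read after 30 min at room temperature.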

[18] = qHTS assay to identify small molecule agonists of the estrogen related receptor (ERR) signaling pathway from Tox21 library (AID 1224849; calls by dose curve; note: nearly all actives have a fitted effect of over 15% in size); settings: ERR reporter cell line, ONE-Glo luciferase, 18 h
Procedure, shortened: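 ERR reporter cells (NTP line) pre-incubated 6 hours at 37 C, then exposed to compounds for 18 hours at 37 C. ONE-Glo luciferase luminescence was read after 30 minutes at room temperature.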

[19] = A CellTox Green Cytotoxicity Assay to monitor cytotoxicity in HEK293 cells - 0 hour (AID 1224869); note: nearly all actives have a fitted effect of over 50% in size
Procedure, shortened: as §4

[20] = qHTS RealTime-Glo MT Cell Viability Assay in HEK293 cells - 40 hour (AID 1224874); settings: RealTime-Glo luminescence; max response: stronger effect = lower value; note: nearly all actives have a fitted effect of over 50% in size; note: potency is the fitted concentration of half-maximal effect
Procedure, shortened: as §6
% is set by controls: 0 for no effect and ±100 for the full control effect.

O=P(OCC(Br)CBr)(OCC(Br)CBr)OCC(Br)CBr (centres undefined)
inactive: Potency [1] | Potency [2] | Potency [4] | Potency [5] | Potency [7] | Potency [8] | Potency [9] | Potency [10] | Potency [11] | Potency [12] | outcome [13] | Potency [14]
active: Potency [3] 27.9 µM | Potency [6] 22.2 µM

CC(=O)NNc1ccccc1
inactive: outcome [15] | Potency [16] | activity change, positive = activation ([18]; at 92.4 µM (top of the series)) -40.3% | Potency [2] | Potency [3] | Potency [19] | Potency [4] | Potency [5] | Potency [6] | Potency [7] | Potency [8] | Potency [9] | Potency [10] | Potency [11] | Potency [12] | outcome [13] | Potency [14]
active: Potency [17] 4.82 µM

CCCCCCCCCCCC[N+](C)(C)CCOc1ccccc1
active: Potency [16] 89.8 µM and 49.2 µM | Potency [17] 19.3 µM and 21.1 µM | Potency [2] 21.9 µM and 9.52 µM | Potency [3] 7.76 µM and 9.52 µM | Potency [4] 19.5 µM and 6.01 µM | Potency [5] 19.5 µM and 23.9 µM | Potency [6] 19.5 µM and 19 µM | Potency [7] 55 µM and 23.9 µM | Potency [20] 6.92 µM and 9.52 µM | Potency [8] 17.4 µM and 23.9 µM | Potency [9] 24.6 µM and 19 µM | Potency [10] 19.5 µM and 7.56 µM | Potency [11] 15.5 µM and 8.49 µM | Potency [12] 12.3 µM and 6.74 µM | Potency [14] 17.4 µM and 23.9 µM
inactive: activity change, positive = activation ([18]; at 42.5 µM (top of the series)) -65.5% | activity change, positive = activation ([18]; at 92.4 µM (top of the series)) -76.3% | Potency [19] | outcome [13]

CC[N+]1(C)CCCC(OC(=O)C(O)(c2ccccc2)c2ccccc2)C1 (centres undefined)
inactive: Potency [1] | Potency [16] | Potency [17] | activity change, positive = activation ([18]; at 42.5 µM (top of the series)) 6.13% | Potency [2] | Potency [3] | Potency [19] | Potency [4] | Potency [5] | Potency [6] | max response [20] 1.3% | Potency [8] | Potency [9] | Potency [10] | Potency [11] | Potency [12] | outcome [13] | Potency [14]

CCC(C)(C)c1ccc(O)c(C(C)(C)CC)c1
60.4 µM (active) and inactive: Potency [17]
inactive: activity change, positive = activation ([18]; at 92.4 µM (top of the series)) -59% and -10.3% | Potency [19] | Potency [4] | max response [20] -21.8% | Potency [10] | outcome [13]
48.5 µM (active) and inactive: Potency [3]
active: Potency [1] 56 µM and 35.7 µM | Potency [16] 88.8 µM and 40.1 µM | Potency [5] 43.2 µM and 15.5 µM | Potency [6] 43.2 µM | Potency [20] 43.2 µM | Potency [8] 43.2 µM and 17.4 µM | Potency [9] 24.3 µM | Potency [11] 34.3 µM | Potency [12] 38.5 µM | Potency [14] 48.5 µM and 13.8 µM

CCC1(C2=NCCN2)Cc2ccccc2O1 (centres undefined)
inactive: Potency [1] | Potency [16] | Potency [17] | activity change, positive = activation ([18]; at 42.5 µM (top of the series)) 5.71% | Potency [2] | Potency [19] | Potency [4] | Potency [5] | Potency [6] | Potency [7] | max response [20] 7.14% | Potency [8] | Potency [9] | Potency [10] | Potency [11] | Potency [12] | outcome [13] | Potency [14]

C[CH2][Hg][S]c1ccccc1C(=O)O
active: Potency [1] 4.01 µM | Potency [16] 17.9 µM and 24.7 µM | Potency [2] 2.19 µM and 2.13 µM | Potency [3] 977 nM and 1.07 µM | Potency [4] 2.19 µM and 2.39 µM | Potency [5] 6.92 µM and 4.77 µM | Potency [6] 1.23 µM and 2.13 µM | Potency [7] 3.47 µM and 2.13 µM | Potency [20] 871 nM and 952 nM | Potency [8] 7.76 µM and 5.35 µM | Potency [9] 3.89 µM and 2.39 µM | Potency [10] 2.19 µM and 2.13 µM | Potency [11] 5.49 µM and 2.39 µM | Potency [12] 1.95 µM and 2.13 µM | Potency [14] 7.76 µM and 4.77 µM
inactive and 16.8 µM (active): Potency [17]
inactive: activity change, positive = activation ([18]; at 42.5 µM (top of the series)) -75.4% | activity change, positive = activation ([18]; at 92.4 µM (top of the series)) -77.1% | outcome [13]
